A number with no mark means an inactive call. The source made the active and inactive calls.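 The calls were made as follows: active = activity change under -35% in any replicate well, with more than 20 beads read in that well; inactive = the rest.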
Molecular target: Caspase recruitment domain-containing protein 9 (Homo sapiens) + E3 ubiquitin-protein ligase TRIM62 (Homo sapiens) (UniProt Q9H257+Q9BVG3)
Experiment: disruptors of CARD9-TRIM62 binding, primary screen, cell lysate, HEK293FT lysates, Luminex bead ELISA (AID 1259341);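 also: PE anti-Flag signal of Flag-CARD9 captured by myc-TRIM62 beads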
Details: PE fluorescence, stronger effect = lower value, concentration not given here

Sequence of Caspase recruitment domain-containing protein 9 (Homo sapiens) + E3 ubiquitin-protein ligase TRIM62 (Homo sapiens) (Q9BVG3 whole entry, looked up, the tested form may be a part): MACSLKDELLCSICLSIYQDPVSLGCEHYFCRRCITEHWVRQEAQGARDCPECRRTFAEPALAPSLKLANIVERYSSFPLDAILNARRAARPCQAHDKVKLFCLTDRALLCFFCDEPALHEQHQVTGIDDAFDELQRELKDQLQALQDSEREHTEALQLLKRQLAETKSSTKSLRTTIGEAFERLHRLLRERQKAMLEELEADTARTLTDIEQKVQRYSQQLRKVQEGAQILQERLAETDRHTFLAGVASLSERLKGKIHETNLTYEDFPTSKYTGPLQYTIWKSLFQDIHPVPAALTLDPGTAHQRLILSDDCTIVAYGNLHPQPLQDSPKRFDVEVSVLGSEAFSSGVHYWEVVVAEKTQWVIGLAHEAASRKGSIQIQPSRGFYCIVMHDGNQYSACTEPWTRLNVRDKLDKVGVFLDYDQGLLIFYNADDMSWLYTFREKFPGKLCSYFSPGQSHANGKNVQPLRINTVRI
Sequence of Caspase recruitment domain-containing protein 9 (Homo sapiens) + E3 ubiquitin-protein ligase TRIM62 (Homo sapiens) (Q9H257 whole entry, looked up, the tested form may be a part): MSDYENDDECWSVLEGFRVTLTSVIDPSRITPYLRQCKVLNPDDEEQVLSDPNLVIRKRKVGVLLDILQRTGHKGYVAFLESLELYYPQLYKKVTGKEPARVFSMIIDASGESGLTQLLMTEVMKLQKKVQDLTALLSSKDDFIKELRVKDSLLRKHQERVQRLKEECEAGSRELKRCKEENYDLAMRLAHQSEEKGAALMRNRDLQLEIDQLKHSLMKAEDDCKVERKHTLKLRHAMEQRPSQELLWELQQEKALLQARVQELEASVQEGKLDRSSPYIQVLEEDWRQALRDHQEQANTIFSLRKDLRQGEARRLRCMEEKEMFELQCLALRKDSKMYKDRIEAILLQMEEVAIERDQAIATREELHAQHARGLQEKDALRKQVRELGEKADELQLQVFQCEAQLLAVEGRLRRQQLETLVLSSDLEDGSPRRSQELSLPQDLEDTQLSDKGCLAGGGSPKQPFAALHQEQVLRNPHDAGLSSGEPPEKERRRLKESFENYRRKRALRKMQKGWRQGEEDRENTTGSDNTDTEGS

SMILES: Clc1ccc2nc(CN3CCCCCC3)cn2c1
- activity change, negative = inhibition: 5.28%

SMILES: O=C(CN1CCN(c2ccccc2O)CC1)NC(=O)NC1CCCC1
- activity change, negative = inhibition: 2.28%

SMILES: N#Cc1c(-c2ccco2)cc(-c2cccnc2)nc1N
- activity change, negative = inhibition: 0.372%

SMILES: FC(F)(F)c1cc(Cl)c2nnc(C(F)(F)Cl)n2c1
- activity change, negative = inhibition: 1.08%

SMILES: Cc1ccc(-c2cc(C(=O)Nc3ccccn3)c3ccccc3n2)o1
- activity change, negative = inhibition: -4.7%

SMILES: C[C@H](CO)N1C[C@H](C)[C@@H](CN(C)C(=O)C2CCCCC2)OCCCC[C@H](C)Oc2ccc(NS(=O)(=O)c3cccs3)cc2C1=O
- activity change, negative = inhibition: 6.34%

SMILES: CCN1CCN(C(=O)c2cc(-c3ccco3)nc3ccccc23)CC1
- activity change, negative = inhibition: 4.84%

SMILES: CN(C)c1ccc(CN2C[C@H]3CC[C@@H]2CN(C(=O)c2ccncc2)C3)cn1
- activity change, negative = inhibition: 1.51%

SMILES: O=[N+]([O-])c1cccc(-c2nnc3ccc4ccccc4n23)c1
- activity change, negative = inhibition: -7.69%

SMILES: Cc1ccc(N2C(=O)c3ccccc3C2C(=O)c2ccc(O)cc2O)cc1 (configuration not stated)
- activity change, negative = inhibition: 12.1%

SMILES: O=C(COc1cccnc1[N+](=O)[O-])c1ccc(Cl)s1
- activity change, negative = inhibition: -9.96%

SMILES: CC(=O)Nc1ccc(Nc2nc(-c3nnc(-c4cccc(C)c4)o3)nc3ccccc23)cc1
- activity change, negative = inhibition: -1.95%

SMILES: COCCn1c(C)cc(-c2csc(N)n2)c1C
- activity change, negative = inhibition: 0.765%

SMILES: Cc1nn2c(c1-c1ccccc1)NC(c1ccco1)=CC2c1ccco1 (configuration not stated)
- activity change, negative = inhibition: 21.4%

SMILES: Cc1ccccc1C(=O)Nc1cnc(N2CCC(C(N)=O)(N3CCCCC3)CC2)c(C(=O)O)c1
- activity change, negative = inhibition: -48.4% (active)

SMILES: Cc1oc(CSCc2cc(C(=O)O)c(C)o2)cc1C(=O)O
- activity change, negative = inhibition: 1.21%

SMILES: CC1Cc2ccccc2N1CC(=O)NC(=O)NC(C)(C)C (configuration not stated)
- activity change, negative = inhibition: 2.18%

SMILES: C[C@H](CO)N1C[C@H](C)[C@@H](CN(C)C(=O)C2CCCCC2)OCCCC[C@H](C)Oc2ccc(NS(=O)(=O)c3cn(C)cn3)cc2C1=O
- activity change, negative = inhibition: -7.17%

SMILES: O=C(CCn1cncn1)N1CCC(n2cc(-c3ccccn3)nn2)CC1
- activity change, negative = inhibition: 3.29%

SMILES: N#Cc1sc2nc(-c3ccccc3)cc(-c3ccco3)c2c1N
- activity change, negative = inhibition: 2.21%

SMILES: O=C(Cn1c(=O)cc(C(=O)N2CCc3ccccc3C2)c2ccccc21)NCc1ccc2c(c1)OCO2
- activity change, negative = inhibition: -5.84%

SMILES: O=S(=O)(Nc1nccs1)c1ccc(-n2cccc2)cc1
- activity change, negative = inhibition: 3.9%

SMILES: CCCC(=O)NCc1ccc2c(c1)cc(C)n2C
- activity change, negative = inhibition: 7.86%

SMILES: O=C(O)Cc1c[nH]c2cccc(O)c12
- activity change, negative = inhibition: 0.751%

SMILES: O=C1CC2(CCN(C(=O)Nc3ccccc3)CC2)CN1Cc1ccc(Cl)cc1
- activity change, negative = inhibition: -3.18%

SMILES: O=S(=O)(Nc1nc2ccccc2nc1NCc1ccco1)c1ccccc1
- activity change, negative = inhibition: 1.68%

SMILES: COc1ccc(S(=O)(=O)Nc2ccc3c(c2)C(=O)N([C@H](C)CO)C[C@H](C)[C@@H](CN(C)C(=O)C2CCCCC2)OCCCC[C@H](C)O3)cc1
- activity change, negative = inhibition: -4.07%

SMILES: CC(C)(C)c1ccc(-c2nc(C#N)c(NCc3ccncc3)o2)cc1
- activity change, negative = inhibition: 6.53%

SMILES: CC(=O)Nc1ccc2nc3c(=O)n(C)c(=O)n(C)c3nc2c1
- activity change, negative = inhibition: 3.76%

SMILES: O=C(O)COc1ccc(-n2cccc2)cc1
- activity change, negative = inhibition: -1.45%

SMILES: Cc1ncnc(N2CCC(c3nccn3Cc3cccnc3)CC2)c1C
- activity change, negative = inhibition: -10.5%

SMILES: O=C(NC(Sc1ncccn1)C(=O)c1ccccc1)c1ccccc1 (configuration not stated)
- activity change, negative = inhibition: 2.47%

SMILES: O=C1C=C(c2ccccc2)Nc2ccccc2N1
- activity change, negative = inhibition: 2.64%

SMILES: COc1ccc(-n2c(C)c3c(OC)cccc(=O)c3c2C)cc1
- activity change, negative = inhibition: 3.94%

SMILES: O=c1/c(=C/c2ccco2)sc2nc3ccccc3n12
- activity change, negative = inhibition: 0.484%

SMILES: NC(=O)C1(N2CCCCC2)CCN(c2ncc(NC(=O)c3cccs3)cc2C(=O)O)CC1
- activity change, negative = inhibition: -9.12%

SMILES: O=C(Nc1ncccc1O)c1ccc(OCC2CCCO2)cc1 (configuration not stated)
- activity change, negative = inhibition: 2.58%

SMILES: O=C(O)c1ccccc1SC1CC(=O)N(Cc2ccccc2)C1=O (configuration not stated)
- activity change, negative = inhibition: 6.92%

SMILES: Cc1cccc(Nc2nc(C(=O)Nc3cc(F)ccc3F)nc3ccccc23)c1
- activity change, negative = inhibition: 1.63%

SMILES: Nc1ccc(-c2cccc(CN3CCCC3)c2)cc1
- activity change, negative = inhibition: -3.56%

SMILES: COc1ccc(S(=O)(=O)N2CCN(C(=O)c3cc4c(s3)CCC4)CC2)cc1
- activity change, negative = inhibition: 0.552%

SMILES: COc1cccc(NC(=O)CN(C)C(=O)c2cc3c(s2)CCC3)c1
- activity change, negative = inhibition: -19.8%
